Measurements reported in PubChem BioAssay (EPA / NIEHS).
Inconclusive results are not listed. Activity calls are given as the source filed them. The calls were made as follows, unless noted: active = hit-call score of the fitted dose curve at least 0.9, where 1 is the maximum; inactive = score below 0.9.

Columns and labels:
[1] = target: Oxysterols receptor LXR-alpha (Homo sapiens) (UniProt Q13133); assay: ATG_LXRa_TRANS: Attagene TRANS-FACTORIAL HepG2 Assay for human Liver X Receptor alpha (LXRa) (AID 2282980; active = hit-call score of the fitted dose curve at least 0.9, where 1 is the maximum); details: HepG2 Attagene TRANS reporter, LXRa transactivation
Chain of Oxysterols receptor LXR-alpha (Homo sapiens) (Q13133 whole entry, looked up, the tested form may be a part): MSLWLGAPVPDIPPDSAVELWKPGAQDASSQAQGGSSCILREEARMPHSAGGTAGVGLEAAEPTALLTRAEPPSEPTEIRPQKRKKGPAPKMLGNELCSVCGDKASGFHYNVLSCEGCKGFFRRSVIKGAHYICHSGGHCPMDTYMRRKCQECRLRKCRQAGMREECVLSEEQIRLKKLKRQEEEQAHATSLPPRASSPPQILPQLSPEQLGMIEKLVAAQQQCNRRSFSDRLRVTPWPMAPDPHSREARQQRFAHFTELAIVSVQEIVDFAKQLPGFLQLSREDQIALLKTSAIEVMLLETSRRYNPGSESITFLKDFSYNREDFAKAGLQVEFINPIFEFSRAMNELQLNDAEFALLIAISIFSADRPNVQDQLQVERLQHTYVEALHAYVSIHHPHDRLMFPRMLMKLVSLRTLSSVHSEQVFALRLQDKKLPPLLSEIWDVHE
Procedure, shortened: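 Read-out: reporter transcript levels by RT-PCR plus capillary electrophoresis, fluorescence intensity. Transiently transfected HepG2, exogenous NR-GAL4 chimera, GAL4-UAS reporters; 24 h compound exposure. Activity = increase over DMSO negative control.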

[2] = target: Oxysterols receptor LXR-beta (Homo sapiens) (UniProt P55055); assay: ATG_LXRb_TRANS: Attagene TRANS-FACTORIAL HepG2 Assay for human Liver X Receptor beta (LXRb) (AID 2282981; active = hit-call score of the fitted dose curve at least 0.9, where 1 is the maximum); details: HepG2 Attagene TRANS GAL4-LXRb reporter, mRNA
Chain of Oxysterols receptor LXR-beta (Homo sapiens) (P55055 whole entry, looked up, the tested form may be a part): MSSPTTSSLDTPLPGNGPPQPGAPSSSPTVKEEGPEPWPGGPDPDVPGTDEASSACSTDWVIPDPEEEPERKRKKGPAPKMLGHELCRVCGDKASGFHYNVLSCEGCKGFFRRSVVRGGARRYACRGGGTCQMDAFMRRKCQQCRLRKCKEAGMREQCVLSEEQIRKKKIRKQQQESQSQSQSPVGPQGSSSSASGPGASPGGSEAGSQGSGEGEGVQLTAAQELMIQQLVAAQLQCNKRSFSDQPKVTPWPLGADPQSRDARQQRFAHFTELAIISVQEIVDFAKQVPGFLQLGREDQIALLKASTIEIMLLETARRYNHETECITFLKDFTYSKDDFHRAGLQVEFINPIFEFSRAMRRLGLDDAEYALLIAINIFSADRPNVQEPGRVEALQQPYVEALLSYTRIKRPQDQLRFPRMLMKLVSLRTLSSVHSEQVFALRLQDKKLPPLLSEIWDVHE
Procedure, shortened: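 Readout: fluorescent reporter mRNA fragments resolved by capillary electrophoresis after RT-PCR. System: transiently transfected human HepG2, exogenous LXRb-Gal4 chimera driving GAL4-UAS reporter, 24 h dosing. Activity fitted upward against DMSO baseline.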

[3] = target: Hepatocyte nuclear factor 4-alpha (Homo sapiens) (UniProt P41235); assay: ATG_HNF4a_TRANS: Attagene TRANS-FACTORIAL HepG2 Assay for human Hepatocyte Nuclear Factor 4 alpha (HNF4a) (AID 2282982; active = hit-call score of the fitted dose curve at least 0.9, where 1 is the maximum); details: HepG2 HNF4a transactivation reporter, mRNA readout
Chain of Hepatocyte nuclear factor 4-alpha (Homo sapiens) (P41235 whole entry, looked up): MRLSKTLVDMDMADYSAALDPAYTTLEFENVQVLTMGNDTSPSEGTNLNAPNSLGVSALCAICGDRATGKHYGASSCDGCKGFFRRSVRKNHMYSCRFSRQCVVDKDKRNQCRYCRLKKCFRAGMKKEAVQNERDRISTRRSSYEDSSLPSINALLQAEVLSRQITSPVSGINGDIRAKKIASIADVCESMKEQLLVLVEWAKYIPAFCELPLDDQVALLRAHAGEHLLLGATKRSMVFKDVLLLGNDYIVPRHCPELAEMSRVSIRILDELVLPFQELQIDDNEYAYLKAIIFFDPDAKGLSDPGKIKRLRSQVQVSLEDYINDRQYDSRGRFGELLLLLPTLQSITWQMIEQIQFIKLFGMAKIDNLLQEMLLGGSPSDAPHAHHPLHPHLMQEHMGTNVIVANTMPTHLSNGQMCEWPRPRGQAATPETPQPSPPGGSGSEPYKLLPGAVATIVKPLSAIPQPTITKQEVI
Procedure, shortened: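 Transient MRTU transfection of HepG2, 24 h dosing. Readout: reporter mRNA via RT-PCR + capillary electrophoresis, fluorescence; activity fit upward relative to DMSO control.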

[4] = ATG_M_06_TRANS: Attagene TRANS-FACTORIAL HepG2 Assay for M06 Transcription Factor (Internal Marker) (AID 2282983; active = hit-call score of the fitted dose curve at least 0.9, where 1 is the maximum); details: HepG2 Attagene TRANS M06 internal marker reporter
Procedure, shortened: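 Read-out: fluorescent reporter cDNA fragments resolved by capillary electrophoresis after RT-PCR and HpaI cut. Source cells were HepG2 carrying transfected multi-reporter GAL4 constructs, dosed 24 h. Increase over DMSO control analysed.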

[5] = target: Nuclear receptor subfamily 4 group A member 2 (Homo sapiens) (UniProt P43354); assay: ATG_NURR1_TRANS: Attagene TRANS-FACTORIAL HepG2 Assay for human Nuclear Receptor Related Protein 1 (NURR1) (AID 2282985; active = hit-call score of the fitted dose curve at least 0.9, where 1 is the maximum); details: HepG2 Attagene TRANS reporter, mRNA readout
Chain of Nuclear receptor subfamily 4 group A member 2 (Homo sapiens) (P43354 whole entry, looked up, the tested form may be a part): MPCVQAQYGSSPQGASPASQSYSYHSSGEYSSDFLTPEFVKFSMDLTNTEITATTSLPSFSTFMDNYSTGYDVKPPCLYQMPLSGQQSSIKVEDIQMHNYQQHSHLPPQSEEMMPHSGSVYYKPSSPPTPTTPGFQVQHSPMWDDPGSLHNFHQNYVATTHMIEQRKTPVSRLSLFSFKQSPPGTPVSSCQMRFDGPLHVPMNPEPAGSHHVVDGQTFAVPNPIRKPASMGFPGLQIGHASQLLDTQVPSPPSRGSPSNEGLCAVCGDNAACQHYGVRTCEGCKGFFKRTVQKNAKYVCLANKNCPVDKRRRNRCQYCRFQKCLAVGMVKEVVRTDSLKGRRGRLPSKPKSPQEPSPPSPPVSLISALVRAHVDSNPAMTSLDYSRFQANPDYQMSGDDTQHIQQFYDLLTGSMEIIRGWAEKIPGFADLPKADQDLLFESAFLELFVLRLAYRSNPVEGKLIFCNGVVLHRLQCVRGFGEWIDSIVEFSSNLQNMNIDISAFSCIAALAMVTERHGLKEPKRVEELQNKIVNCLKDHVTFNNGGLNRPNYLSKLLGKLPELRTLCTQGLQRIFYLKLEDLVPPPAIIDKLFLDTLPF
Procedure, shortened: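 Read-out: reporter mRNA induction by RT-PCR plus capillary electrophoresis with fluorescence detection, after 24 h dosing of transfected HepG2 cells. Exogenous NR-Gal4 chimera activity drives GAL4-UAS reporter; activity fitted upward versus DMSO.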

[6] = target: Transcriptional activator Myb (Homo sapiens) (UniProt P10242); assay: ATG_Myb_CIS: Attagene CIS-FACTORIAL HepG2 Assay for human Myeloblastosis (Myb) Proto-Oncogene Transcription Factor (AID 2282986); details: HepG2 Attagene CIS-FACTORIAL Myb reporter transcription; actives raise or lower the signal
Chain of Transcriptional activator Myb (Homo sapiens) (P10242 whole entry, looked up): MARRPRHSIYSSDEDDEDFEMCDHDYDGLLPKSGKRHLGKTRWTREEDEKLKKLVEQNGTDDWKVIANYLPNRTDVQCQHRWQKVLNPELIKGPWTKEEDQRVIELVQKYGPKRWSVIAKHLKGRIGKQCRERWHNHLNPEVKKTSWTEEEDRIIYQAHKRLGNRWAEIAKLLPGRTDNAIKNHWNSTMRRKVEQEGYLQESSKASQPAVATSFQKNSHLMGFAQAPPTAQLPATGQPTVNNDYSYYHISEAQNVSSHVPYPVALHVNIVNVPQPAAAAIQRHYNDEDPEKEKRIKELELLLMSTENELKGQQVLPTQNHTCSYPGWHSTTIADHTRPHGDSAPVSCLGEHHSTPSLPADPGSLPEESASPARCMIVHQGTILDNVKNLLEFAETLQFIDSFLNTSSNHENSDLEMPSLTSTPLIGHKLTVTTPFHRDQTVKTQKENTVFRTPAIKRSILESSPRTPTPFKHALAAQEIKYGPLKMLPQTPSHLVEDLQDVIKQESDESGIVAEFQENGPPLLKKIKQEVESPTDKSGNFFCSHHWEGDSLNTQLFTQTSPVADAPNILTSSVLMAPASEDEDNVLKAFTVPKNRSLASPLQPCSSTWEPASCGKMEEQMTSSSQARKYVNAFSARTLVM
Procedure, shortened: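 Reporter mRNA is quantified by RT-PCR and capillary electrophoresis 24 h after dosing HepG2 cells transfected with cis-regulated reporter units, which track endogenous transcription factor activity. Gain and loss of signal are fitted versus DMSO baseline.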

[7] = target: Nuclear respiratory factor 1 (Homo sapiens) (UniProt Q16656); assay: ATG_NRF1_CIS: Attagene CIS-FACTORIAL HepG2 Assay for human Nuclear Respiratory Factor 1 (NRF1) Orphan Gene (AID 2282987); details: HepG2 NRF1 cis-element reporter, Attagene multiplex; actives raise or lower the signal
Chain of Nuclear respiratory factor 1 (Homo sapiens) (Q16656 whole entry, looked up): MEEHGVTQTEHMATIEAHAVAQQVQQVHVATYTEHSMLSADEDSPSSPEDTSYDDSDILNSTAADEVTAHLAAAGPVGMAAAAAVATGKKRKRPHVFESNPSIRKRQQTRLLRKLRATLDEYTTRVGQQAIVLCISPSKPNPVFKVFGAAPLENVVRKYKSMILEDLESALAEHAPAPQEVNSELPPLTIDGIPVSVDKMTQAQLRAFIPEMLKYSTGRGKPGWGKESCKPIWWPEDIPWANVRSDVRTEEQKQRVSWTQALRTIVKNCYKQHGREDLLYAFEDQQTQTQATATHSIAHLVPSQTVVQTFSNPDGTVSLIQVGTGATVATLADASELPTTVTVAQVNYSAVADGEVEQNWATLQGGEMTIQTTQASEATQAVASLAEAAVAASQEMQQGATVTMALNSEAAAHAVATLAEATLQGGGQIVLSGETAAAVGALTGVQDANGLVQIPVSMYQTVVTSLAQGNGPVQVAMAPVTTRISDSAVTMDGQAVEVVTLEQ
Procedure, shortened: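 Endogenous NRF1-driven reporter transcription in transfected HepG2 cells after 24 h treatment. Readout: RT-PCR products, 6-FAM labelled and resolved by capillary electrophoresis; changes fitted both directions relative to DMSO.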

[8] = ATG_NFI_CIS: Attagene CIS-FACTORIAL HepG2 Assay for human Nuclear Factor I (NFI) (AID 2282989); details: HepG2 cis-regulatory reporter, NFI response element transcription; actives raise or lower the signal
Procedure, shortened: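 HepG2, transient MRTU, 24 h exposure; RNA→cDNA→PCR→FAM label→HpaI→CE fluorescence. Bidirectional fit, DMSO = baseline.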

[9] = target: Myc proto-oncogene protein (Homo sapiens) (UniProt P01106); assay: ATG_Myc_CIS: Attagene CIS-FACTORIAL HepG2 Assay for human Myelocytomatosis (Myc) Proto-Oncogene Transcription Factor (AID 2282990); details: HepG2, Attagene cis-reporter transcription factor activity; actives raise or lower the signal
Chain of Myc proto-oncogene protein (Homo sapiens) (P01106 whole entry, looked up): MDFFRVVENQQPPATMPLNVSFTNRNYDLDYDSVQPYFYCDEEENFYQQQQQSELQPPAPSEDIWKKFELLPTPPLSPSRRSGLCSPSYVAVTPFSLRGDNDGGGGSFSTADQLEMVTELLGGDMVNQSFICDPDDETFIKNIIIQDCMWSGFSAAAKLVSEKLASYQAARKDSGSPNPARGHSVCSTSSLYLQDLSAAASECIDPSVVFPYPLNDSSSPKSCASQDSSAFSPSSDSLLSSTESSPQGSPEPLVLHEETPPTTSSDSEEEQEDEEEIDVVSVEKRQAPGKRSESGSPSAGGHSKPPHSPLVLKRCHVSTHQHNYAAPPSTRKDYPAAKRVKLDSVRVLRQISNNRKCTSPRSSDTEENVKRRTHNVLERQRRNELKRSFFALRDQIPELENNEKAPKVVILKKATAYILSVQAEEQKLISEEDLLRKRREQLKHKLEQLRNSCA
Procedure, shortened: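 Transiently transfected HepG2 cells bearing cis-promoter reporter units for endogenous transcription factors; 24 h exposure. Reporter mRNA measured by RT-PCR, 6-FAM primer extension, HpaI cut and capillary electrophoresis; bidirectional fit relative to DMSO.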

[10] = ATG_NRF2_ARE_CIS: Attagene CIS-FACTORIAL HepG2 Assay for human Nuclear Factor Erythroid 2 Related Factor 2 (NFR2) response to Antioxidant Response Elements (ARE) (AID 2282992); details: HepG2 Attagene ARE/NRF2 reporter, transcription factor activity; actives raise or lower the signal;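 as to AC50: reporter mRNA level measured by RT-PCR and capillary electrophoresis fluorescence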
Procedure, shortened: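 Endogenous transcription factor activity in human liver HepG2 cells is tracked via a cis-element-driven reporter within a multiplexed set. mRNA induction is read by RT-PCR and capillary electrophoresis after 24 h, with DMSO as baseline.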

[11] = ATG_Oct_MLP_CIS: Attagene CIS-FACTORIAL HepG2 Assay for human Octamer-Binding Transcription Factor (Oct) (AID 2282993); details: HepG2 Attagene cis-factorial Oct reporter, mRNA; actives raise or lower the signal
Procedure, shortened: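 Multiplexed cis-reporter assay in human liver HepG2 cells, 24 h incubation. Reporter RNA amplified and labelled, then resolved by capillary electrophoresis; DMSO serves as negative control and baseline.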

[12] = target: Cellular tumor antigen p53 (Homo sapiens) (UniProt P04637); assay: ATG_p53_CIS: Attagene CIS-FACTORIAL HepG2 Assay for human p53 Transcription Factor (AID 2282994); details: HepG2 p53 cis-element reporter, Attagene mRNA; actives raise or lower the signal
Chain of Cellular tumor antigen p53 (Homo sapiens) (P04637 whole entry, looked up, the tested form may be a part): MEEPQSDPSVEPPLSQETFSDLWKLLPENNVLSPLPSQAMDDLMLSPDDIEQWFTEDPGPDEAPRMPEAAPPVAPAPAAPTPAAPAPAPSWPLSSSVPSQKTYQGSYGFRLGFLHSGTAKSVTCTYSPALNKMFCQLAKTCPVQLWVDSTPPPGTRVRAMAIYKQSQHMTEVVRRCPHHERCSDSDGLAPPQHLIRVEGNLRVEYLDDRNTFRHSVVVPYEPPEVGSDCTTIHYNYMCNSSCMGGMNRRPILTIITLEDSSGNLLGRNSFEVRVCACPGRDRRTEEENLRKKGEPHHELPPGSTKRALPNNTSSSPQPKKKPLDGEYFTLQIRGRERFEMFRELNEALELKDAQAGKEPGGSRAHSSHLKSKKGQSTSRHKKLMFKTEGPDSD
Procedure, shortened: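 Steps: transfect HepG2 with multiplexed cis reporter constructs; dose chemicals 24 h; extract RNA, reverse-transcribe, PCR-amplify reporter sequences; FAM-label, HpaI-digest, resolve fragments by CE. Activity fitted both directions relative to DMSO.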

[13] = BSK_3C_TissueFactor: BioMAP Diversity Plus: 3C Assay for Tissue Factor Biomarker Activity (AID 2282997); details: BioMAP 3C HUVEC, tissue factor biomarker readout; actives raise or lower the signal
Procedure, shortened: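 HUVEC, 3C system, 24 h post-dose; Tissue Factor by ELISA; bidirectional fit vs DMSO baseline.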

[14] = BSK_3C_uPAR: BioMAP Diversity Plus: 3C Assay for Urokinase-type plasminogen activator receptor (uPAR) Biomarker Activity (AID 2282998); details: BioMAP 3C HUVEC, uPAR biomarker ELISA; actives raise or lower the signal
Procedure, shortened: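 Dose primary human umbilical vein endothelial cells, incubate 24 h, measure cell-surface uPAR by ELISA, then fit the signal in both directions against the DMSO negative control.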

[15] = BSK_3C_VCAM1: BioMAP Diversity Plus: 3C Assay for Vascular cell adhesion molecule 1 (VCAM1) Biomarker Activity (AID 2282999); details: BioMAP 3C HUVEC, VCAM1 ELISA, cytokine-stimulated; actives raise or lower the signal
Procedure, shortened: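 HUVEC primary cells, 24 h compound exposure; VCAM-1 by ELISA; gain/loss of signal fitted bidirectionally vs DMSO baseline.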

[16] = target: human Peroxisome Proliferator-activated Receptor alpha (PPARa), PPARA (gene 5465) (UniProt Q07869); assay: ATG_PPARa_TRANS: Attagene TRANS-FACTORIAL HepG2 Assay for human Peroxisome Proliferator-activated Receptor alpha (PPARa) (AID 2283001; active = hit-call score of the fitted dose curve at least 0.9, where 1 is the maximum)
Chain of human Peroxisome Proliferator-activated Receptor alpha (PPARa), PPARA (gene 5465) (Q07869 whole entry, looked up, the tested form may be a part): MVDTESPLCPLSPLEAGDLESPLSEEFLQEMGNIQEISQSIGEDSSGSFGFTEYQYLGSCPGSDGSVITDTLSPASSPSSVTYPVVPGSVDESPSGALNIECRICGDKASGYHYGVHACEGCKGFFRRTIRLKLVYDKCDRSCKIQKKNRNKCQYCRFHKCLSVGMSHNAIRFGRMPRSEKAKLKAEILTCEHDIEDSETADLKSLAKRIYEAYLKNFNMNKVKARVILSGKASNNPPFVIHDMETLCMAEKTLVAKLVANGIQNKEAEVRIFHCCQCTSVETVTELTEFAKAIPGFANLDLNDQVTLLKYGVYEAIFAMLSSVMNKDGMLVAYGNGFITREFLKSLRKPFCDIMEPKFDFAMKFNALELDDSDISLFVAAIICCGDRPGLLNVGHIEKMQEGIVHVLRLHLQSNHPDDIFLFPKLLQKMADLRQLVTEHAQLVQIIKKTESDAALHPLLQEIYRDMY
Procedure, shortened: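 Transient HepG2 transfection, GAL4-UAS reporters, NR-Gal4 chimeras; 24 h compound exposure. Readout: reporter transcripts by RT-PCR, 6-FAM primer extension, HpaI digest, capillary electrophoresis. Positive direction vs DMSO baseline.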

[17] = target: human Peroxisome Proliferator-activated Receptor delta (PPARd), PPARD (gene 5467) (UniProt Q03181); assay: ATG_PPARd_TRANS: Attagene TRANS-FACTORIAL HepG2 Assay for human Peroxisome Proliferator-activated Receptor delta (PPARd) (AID 2283002; active = hit-call score of the fitted dose curve at least 0.9, where 1 is the maximum)
Chain of human Peroxisome Proliferator-activated Receptor delta (PPARd), PPARD (gene 5467) (Q03181 whole entry, looked up, the tested form may be a part): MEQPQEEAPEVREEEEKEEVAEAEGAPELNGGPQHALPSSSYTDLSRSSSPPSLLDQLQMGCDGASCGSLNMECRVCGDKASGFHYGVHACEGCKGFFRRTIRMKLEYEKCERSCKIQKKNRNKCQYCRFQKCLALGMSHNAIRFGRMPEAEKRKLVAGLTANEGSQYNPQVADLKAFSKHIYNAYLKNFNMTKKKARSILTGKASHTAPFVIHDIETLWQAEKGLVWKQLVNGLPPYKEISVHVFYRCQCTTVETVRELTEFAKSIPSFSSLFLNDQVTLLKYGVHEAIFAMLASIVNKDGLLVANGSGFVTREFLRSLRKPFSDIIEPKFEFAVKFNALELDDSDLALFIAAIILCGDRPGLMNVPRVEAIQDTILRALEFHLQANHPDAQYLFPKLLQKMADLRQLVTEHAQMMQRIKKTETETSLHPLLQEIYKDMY
Procedure, shortened: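 HepG2 cells transiently transfected with GAL4-UAS multiplexed reporter units driven by exogenous chimeric NR-GAL4 proteins; 24 h compound exposure. Reporter mRNA measured by RT-PCR, 6-FAM primer extension, HpaI digestion and capillary electrophoresis; gain of signal fitted relative to DMSO.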

[18] = ATG_M_32_TRANS: Attagene TRANS-FACTORIAL HepG2 Assay for M32 Transcription Factor (Internal Marker) (AID 2282984; active = hit-call score of the fitted dose curve at least 0.9, where 1 is the maximum;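 also: transcript level of a background control reporter unit measured by RT-PCR and capillary electrophoresis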); details: HepG2 Attagene TRANS M32 internal marker reporter
Procedure, shortened: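 Read-out: fluorescent reporter cDNA fragments resolved by capillary electrophoresis after RT-PCR of total RNA. Transfected HepG2 cells were exposed to chemical for 24 h. Activity scored in the positive direction relative to DMSO.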

[19] = ATG_NF_kB_CIS: Attagene CIS-FACTORIAL HepG2 Assay for human Nuclear Factor Kappa B (NF-kB) (AID 2282991); details: HepG2 Attagene cis-factorial NF-kB reporter mRNA; actives raise or lower the signal
Procedure, shortened: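 Readout is reporter transcript level, gain or loss versus DMSO, measured 24 h post-dose via RT-PCR, fluorescent labelling and capillary electrophoresis. Human HepG2 liver cells carried transiently transfected CIS reporter constructs reflecting endogenous factors.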

[20] = BSK_4H_Eotaxin3: BioMAP Diversity Plus: 4H Assay for Eotaxin 3 Biomarker Activity (AID 2283000); details: primary human endothelial cells (HUVEC); actives raise or lower the signal;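 as to outcome: CCL26 protein level quantified by ELISA in parallel with SRB cytotoxicity check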
Procedure, shortened: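 Readout is Eotaxin-3 (CCL26) level by ELISA in primary human umbilical vein endothelial cells harvested 24 h after chemical exposure; activity fitted in both directions against DMSO control.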

## O=C(O)C1C2CCC(O2)C1C(=O)O (stereo unspecified)
[1]
  outcome: inactive
[2]
  outcome: inactive
[3]
  outcome: inactive
[4]
  outcome: inactive
[5]
  outcome: inactive
[6]
  outcome: inactive
[7]
  outcome: inactive
[8]
  outcome: inactive
[9]
  outcome: inactive
[10]
  AC50: 34.7 µM (active)
[11]
  AC50: 75.4 µM (active)
[12]
  AC50: 100 µM (active)
[13]
  outcome: inactive
[14]
  outcome: inactive
[15]
  AC50: 21 µM (active)
[16]
  outcome: inactive
[17]
  outcome: inactive

## Nc1ccc(Cc2ccc(N)cc2)cc1
[1]
  outcome: inactive
[4]
  outcome: inactive
[18]
  outcome: inactive
[6]
  outcome: inactive
[7]
  outcome: inactive
[8]
  outcome: inactive
[19]
  outcome: inactive
[10]
  outcome: inactive
[11]
  outcome: inactive
[12]
  outcome: inactive
[13]
  outcome: inactive
[14]
  outcome: inactive
[15]
  outcome: inactive
[16]
  outcome: inactive

## Nc1ccc([N+](=O)[O-])cc1
[1]
  outcome: inactive
[2]
  outcome: inactive
[3]
  outcome: inactive
[4]
  outcome: inactive
[18]
  outcome: inactive
[5]
  outcome: inactive
[6]
  outcome: inactive
[7]
  outcome: inactive
[8]
  outcome: inactive
[9]
  outcome: inactive
[19]
  outcome: inactive
[11]
  outcome: inactive
[12]
  outcome: inactive
[14]
  outcome: inactive
[15]
  outcome: inactive
[20]
  outcome: inactive
[16]
  outcome: inactive

## CO[C@@H]1[C@H](OC(=O)NC(=O)CCl)CC[C@]2(CO2)[C@H]1[C@@]1(C)O[C@@H]1CC=C(C)C
[1]
  outcome: inactive
[2]
  outcome: inactive
[3]
  outcome: inactive
[4]
  outcome: inactive
[18]
  outcome: inactive
[6]
  outcome: inactive
[7]
  outcome: inactive
[8]
  outcome: inactive
[19]
  outcome: inactive
[10]
  AC50: 4.98 µM (active)
[11]
  AC50: 40.5 µM (active)
[12]
  outcome: inactive
[13]
  AC50: 3.62 µM (active)
[14]
  outcome: inactive
[15]
  AC50: 6.87 µM (active)
[20]
  AC50: 4.41 µM (active)
[16]
  outcome: inactive
[17]
  outcome: inactive
